# The supplement of paper PMC9135407
# Values joined by “and” are separate entries in the source; they are usually repeats but may differ in a detail not shown here. Equal values may be shown once. Where a name gives a salt, the structure may show the parent alone. In all, about 5,800 compounds went through this assay and about 620 (11%) showed activity. The sample holds actives, similar compounds and a random draw of the others, so the mix is not that of the screen. A number with no mark means an inactive call.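 Rule for the calls: active = score above a cut-off or among the top three wells of a plate; in these data no inactive exceeds 0.85.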
# Test system: primary human hepatic stellate cells (donor 1)
# Assay: scaled lipid accumulation score (0 = DMSO-like, 1 = nortriptyline-like); higher = stronger HSC inactivation (lipid re-accumulation), active = hit call of the paper
# Settings: 48 h
# [1] = library stock concentration: 1 mM
# [2] = library stock concentration: 10 mM
# [3] = library stock concentration: 3.33 mM
# [4] = library stock concentration: 80 uM
# [5] = library stock concentration: 400 uM
# [6] = library stock concentration: 2 mM
# [7] = library stock concentration: 100 uM
smiles,measurement,setting,value
CCCCC/C=C\C/C=C\C/C=C\C/C=C\CCCC(=O)NC[C@@H](C)O [R-2 Methanandamide],scaled lipid accumulation score,[1],≤ 0
COC[C@@H]([C@H](O)[C@H](O)C(=O)NCC[C@H](C)c1nc(/C=C/C[C@@H]2O[C@]3(C[C@@H](O)[C@@H]2C)O[C@H]([C@H](C[C@H](O)[C@H](C)[C@H](O)[C@H](C)/C=C(C)/C(C)=C/C=C/C(C)=C\C#N)OC)[C@H](OP(=O)(O)O)C3(C)C)co1)N(C)C [Calyculin A],scaled lipid accumulation score,library stock concentration: 500 uM,0.228
C=C1[C@@H](C)[C@H]2[C@H](Cc3ccccc3)NC(=O)C23[C@H](OC(C)=O)/C=C/[C@](C)(O)C(=O)[C@@H](C)C/C=C/[C@H]3[C@@H]1O (stereo partly specified) [Cytochalasin D],scaled lipid accumulation score,library stock concentration: 9.9 mM,0.918 (active)
C=C1[C@@H](C)[C@H]2[C@H](Cc3ccccc3)NC(=O)[C@]23OC(=O)/C=C/[C@H](O)CCC[C@@H](C)C/C=C/[C@H]3[C@@H]1O [Cytochalasin B],scaled lipid accumulation score,library stock concentration: 10.4 mM,0.806
CC[C@@H](C)C(=O)O[C@H]1[C@H](O)[C@H]2[C@@H](CN3C[C@@H](C)CC[C@H]3[C@@]2(C)O)[C@@H]2C[C@]34O[C@]5(O)[C@@H](OC(=O)[C@](C)(O)[C@@H](C)O)CC[C@@]3(C)[C@@H]5[C@@H](OC(C)=O)[C@@H](OC(C)=O)[C@H]4[C@@]21O (stereo in doubt) [Protoveratrine b],scaled lipid accumulation score,[2],≤ 0
"COc1ccc2c(c1OC)CN1CCc3cc4c(cc3C1C2)OCO4 (stereo unspecified) [(d,l)-Tetrahydroberberine]",scaled lipid accumulation score,,≤ 0
COc1ccc2c(c[n+](C)c3c4cc5c(cc4ccc23)OCO5)c1OC [Chelerythrine Chloride],scaled lipid accumulation score,[3],0.656
COc1ccc2c(c[n+](C)c3c4cc5c(cc4ccc23)OCO5)c1OC [Chelerythrine chloride],scaled lipid accumulation score,[4],≤ -0.016
same,scaled lipid accumulation score,[5],≤ -0.016
same,scaled lipid accumulation score,[2],0.308 and 0.167
COc1ccc2c(c[n+](C)c3c4cc5c(cc4ccc23)OCO5)c1OC.Cl [Chelerythrine chloride],scaled lipid accumulation score,[6],1.1 (active)
CCCCC/C=C\C/C=C\C/C=C\C/C=C\CCC(C)C(=O)NCCF (stereo unspecified),scaled lipid accumulation score,[1],0.05
C/C=C1/C[N+]2(C)CCC34C(=C(C=O)[C@H]1C[C@@H]32)Nc1ccccc14 (stereo partly specified) [Fluorocurarine chloride],scaled lipid accumulation score,,≤ 0
CC(C)C1CNC(C(=O)O)C1CC(=O)O (stereo unspecified) [Dihydrokainic acid],scaled lipid accumulation score,[2],0.08
CCCCC/C=C\C[C@@H](/C=C/C=C\C/C=C\CCCC(=O)O)OO,scaled lipid accumulation score,[7],≤ -0.021
"CN1[C@@H]2CC[C@H]1C[C@@H](OC(=O)c1cc(Cl)cc(Cl)c1)C2 [3-Tropanyl-3,5-dichlorobenzoate]",scaled lipid accumulation score,[2],0.646
"Cc1cc(C)cc(C(=O)OC2C[C@H]3CC[C@@H](C2)N3C)c1 (stereo partly specified) [Tropanyl-3,5-dimethylbenzoate]",scaled lipid accumulation score,[2],0.57
CN1C2CCC1CC(OC(=O)c1cc(Cl)cc(Cl)c1)C2 (stereo unspecified),scaled lipid accumulation score,[2],1.04 (active)
C=C(C)[C@H]1O[C@H]2CC[C@@]3(C)[C@@](O)(CC[C@H]4[C@@H]5OC(C)(C)[C@H]6C[C@@H]7C(=C)Cc8c(Cl)cc9[nH]c(c5c9c8[C@@]76O)[C@@]43C)[C@@]23O[C@H]3[C@H]1O [Penitrem A],scaled lipid accumulation score,library stock concentration: 7.9 mM,≤ -0.021
O=c1[nH]c2ccccc2n1C1CCN(CCCC(c2ccc(F)cc2)c2ccc(F)cc2)CC1 [Pimozide] [listing 1 of 3 here],scaled lipid accumulation score,[2],1.15 (active)
O=c1[nH]c2ccccc2n1C1CCN(CCCC(c2ccc(F)cc2)c2ccc(F)cc2)CC1 [Pimozide] [listing 2 of 3 here],scaled lipid accumulation score,[2],1.21 (active)
O=c1[nH]c2ccccc2n1C1CCN(Cc2ccc(-c3[nH]c4cc5ncnc5cc4nc3-c3ccccc3)cc2)CC1 [Sigma A6730],scaled lipid accumulation score,[4],≤ 0
same,scaled lipid accumulation score,[5],≤ 0
same,scaled lipid accumulation score,[6],0.055
same,scaled lipid accumulation score,[2],0.683
O=C(CCCN1CCC(n2c(=O)[nH]c3ccccc32)CC1)c1ccc(F)cc1 [Benperidol],scaled lipid accumulation score,,0.202
O=c1[nH]c2ccccc2n1C1CCN(CCCC(c2ccc(F)cc2)c2ccc(F)cc2)CC1 [Pimozide] [listing 3 of 3 here],scaled lipid accumulation score,,0.242
same,scaled lipid accumulation score,[2],0.021
O=c1[nH]c2ccccc2n1CCCN1CCC(n2c(=O)[nH]c3cc(Cl)ccc32)CC1 [Domperidone],scaled lipid accumulation score,,0.362
same,scaled lipid accumulation score,[3],0.062
same,scaled lipid accumulation score,library stock concentration: 4.7 mM,0.135 and 0.071
c1cc(N2CCNCC2)c2cc[nH]c2c1 [4-(1-piperazinyl)-1H-Indole (hydrochloride)],scaled lipid accumulation score,[1],≤ 0
CNCCCCCCN(C)N(O)N=O,scaled lipid accumulation score,[1],0.005
OC1CCCCC1N1CCC(c2ccccc2)CC1 (stereo unspecified),scaled lipid accumulation score,[2],≤ 0
OC1CCCCC1N1CCC(c2ccccc2)CC1 (stereo unspecified) [Vesamicol hydrochloride],scaled lipid accumulation score,library stock concentration: 6.8 mM,≤ 0
same,scaled lipid accumulation score,[2],≤ -0.027
NC(=O)C[S@@+]([O-])C(c1ccccc1)c1ccccc1,scaled lipid accumulation score,[2],≤ 0
CCCCC[C@@H](/C=C/C=C\C/C=C\C/C=C\CCCC(=O)O)OO,scaled lipid accumulation score,[7],≤ -0.01
CCCCC/C=C\C/C=C\C/C=C\C/C=C\CCCC(=O)Nc1cccc(O)c1 [N-(3-hydroxyphenyl)-Arachidonoyl amide],scaled lipid accumulation score,[1],0.053
CCN(CC)CCOC(=O)C(O)(c1ccccc1)c1ccccc1,scaled lipid accumulation score,[2],≤ 0
CCCCC/C=C\C/C=C\C/C=C\C/C=C\CCCC(=O)NCCF [Arachidonoyl-2'-Fluoroethylamide],scaled lipid accumulation score,[1],≤ 0
CCCN1CCc2cccc3c2[C@H]1Cc1ccc(O)c(O)c1-3 [R(-)-Propylnorapomorphine hydrochloride],scaled lipid accumulation score,[2],≤ -0.038
"CCCCCCCCCC(=O)OC[C@H](COP(=O)([O-])OCC[N+](C)(C)C)OC(=O)CCCCCCCCC [1,2-Didecanoyl PC]",scaled lipid accumulation score,[1],≤ 0
c1ccc2sc(C3(N4CCCCC4)CCCCC3)cc2c1 [BTCP hydrochloride],scaled lipid accumulation score,[2],0.74
S=C=Nc1cccc(C2(N3CCCCC3)CCCCC2)c1 [Metaphit],scaled lipid accumulation score,[2],0.949 (active)
c1ccc2sc(C3(N4CCCCC4)CCCCC3)cc2c1 [BTCP maleate],scaled lipid accumulation score,[2],0.248
COC(=O)[C@@H](N)CCCNC(=N)N[N+](=O)[O-],scaled lipid accumulation score,library stock concentration: 21.4 mM,≤ -0.012
COC(=O)[C@@H](N)CCCNC(=N)N[N+](=O)[O-] [L-NAME (hydrochloride)],scaled lipid accumulation score,[1],≤ 0
COC(=O)[C@@H](N)CCCNC(=N)N[N+](=O)[O-] [NG-Nitro-L-arginine methyl ester hydrochloride],scaled lipid accumulation score,[2],0.047
COC(=O)[C@@H](N)CCCNC(=N)N[N+](=O)[O-] [L-NAME hydrochloride],scaled lipid accumulation score,[2],≤ 0
"c1cc2ccsc2c(N2CCNCC2)n1 [7-Piperazin-1-yl-thieno[2,3-c] Pyridine (hydrochloride)]",scaled lipid accumulation score,[1],≤ 0
c1cc(N2CCNCC2)c2cnccc2c1 [8-piperazin-1-yl-Isoquinoline (hydrochloride)],scaled lipid accumulation score,[1],0.005
NC(N)=Nc1ccc2[nH]c3c(c2c1)C[C@@]1(O)[C@H]2Cc4ccc(O)c5c4[C@@]1(CCN2CC1CC1)[C@H]3O5 [Guanidinyl-naltrindole di-trifluoroacetate],scaled lipid accumulation score,[2],≤ -0.07
Oc1ccc2c3c1O[C@H]1c4oc5ccccc5c4C[C@@]4(O)[C@@H](C2)N(CC2CC2)CC[C@]314 [Naltriben mesylate],scaled lipid accumulation score,library stock concentration: 4.8 mM,0.403
Oc1ccc2c3c1O[C@H]1[C@@H](O)CC[C@@]4(O)[C@@H](C2)N(CC2CCC2)CC[C@]314 [Nalbuphine],scaled lipid accumulation score,[2],0.075
Oc1ccc2c3c1O[C@H]1c4c(c5ccccc5n4Cc4ccccc4)C[C@@]4(O)C(C2)N(CC2CC2)CC[C@]314 [N-Benzylnaltrindole hydrochloride],scaled lipid accumulation score,[2],0.77
NC(N)=Nc1ccc2[nH]c3c(c2c1)C[C@@]1(O)[C@H]2Cc4ccc(O)c5c4[C@@]1(CCN2CC1CC1)[C@H]3O5 [GNTI dihydrochloride],scaled lipid accumulation score,[2],≤ -0.006
CS(=O)(=O)O.Oc1ccc2c3c1O[C@H]1c4oc5ccccc5c4C[C@@]4(O)C(C2)N(CC2CC2)CCC314 (stereo partly specified) [Naltriben methanesulfonate],scaled lipid accumulation score,[2],1.11 (active)
Oc1ccc2c3c1O[C@H]1[C@@H](O)CC[C@@]4(O)[C@@H](C2)N(CC2CCC2)CC[C@]314 [Nalbuphine hydrochloride],scaled lipid accumulation score,,≤ 0
same,scaled lipid accumulation score,library stock concentration: 5.1 mM,0.02
same,scaled lipid accumulation score,[2],≤ 0
CS(=O)(=O)O.Oc1ccc2c3c1O[C@H]1c4oc5ccccc5c4C[C@@]4(O)C(C2)N(CC2CC2)CC[C@]314 [Naltriben mesylate],scaled lipid accumulation score,[2],1.27 (active)
NNCc1ccccc1 [Benzylhydrazine hydrochloride],scaled lipid accumulation score,[2],0.294
C[C@@H]1NCCc2cc(O)c(O)cc21 [Salsolinol hydrobromide],scaled lipid accumulation score,,≤ 0
C#CC(C)(O)CC (stereo unspecified),scaled lipid accumulation score,[2],≤ 0
Cc1nnc2n1-c1ccc(Cl)cc1C(c1ccccc1)=NC2 [Alprazolam],scaled lipid accumulation score,[2],≤ 0
Cc1ncc2n1-c1ccc(Cl)cc1C(c1ccccc1F)=NC2,scaled lipid accumulation score,[2],≤ 0
CCCCC/C=C\C=C\[C@H](CCCCCCCC(=O)O)OO,scaled lipid accumulation score,[7],≤ -0.021
C=C1[C@@H](O)[C@@H]2O[C@]3(CC[C@H](/C=C/[C@@H](C)[C@@H]4CC(C)=C[C@@]5(O[C@H](C[C@@](C)(O)C(=O)O)CC[C@H]5O)O4)O3)CC[C@H]2O[C@@H]1[C@@H](O)C[C@H](C)[C@H]1O[C@@]2(CCCCO2)CC[C@H]1C [Okadaic acid],scaled lipid accumulation score,library stock concentration: 600 uM,0.393
COC1=CC(=O)O[C@@H](/C=C/c2ccccc2)C1 (racemic) [Kavain (+/-)],scaled lipid accumulation score,library stock concentration: 21.7 mM,0.117
COC1=CC(=O)O[C@@H](/C=C/c2ccccc2)C1 [Kawain],scaled lipid accumulation score,,0.119
